AmpC no deterg: AmpC beta-lactamase inhibition without detergent; AID 485341; P00811; 330,000 compounds, 0.52% hits; AmpC nitrocefin hydrolysis, absorbance 480 nm, 0.0001% Triton; Potency, µM (doses to about 57.1 µM), for inactives: at the top dose activity change, negative = inhibition, usual class: inhibitors;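 also: plate controls were no compound for no effect and no enzyme for full effect; nearly all actives have a fitted effect of over 20% in size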
Target sequence (P00811 whole entry, looked up): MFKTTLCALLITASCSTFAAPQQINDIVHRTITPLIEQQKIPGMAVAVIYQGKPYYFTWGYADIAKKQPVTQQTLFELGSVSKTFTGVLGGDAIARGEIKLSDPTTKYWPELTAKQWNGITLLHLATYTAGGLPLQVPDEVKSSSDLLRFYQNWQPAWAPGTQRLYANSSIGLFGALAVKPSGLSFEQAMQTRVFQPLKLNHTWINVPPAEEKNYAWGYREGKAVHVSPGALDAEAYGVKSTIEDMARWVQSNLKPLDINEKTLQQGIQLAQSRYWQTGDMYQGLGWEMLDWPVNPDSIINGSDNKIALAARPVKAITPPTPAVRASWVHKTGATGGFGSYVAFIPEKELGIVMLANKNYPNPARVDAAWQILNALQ
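AmpC (5.3 nM in the dispensed reagent) in 20 mM phosphate pH 7.0 with 0.01% (detergent screen) or 0.0001% Triton X-100 was preincubated with compounds for 15 min at room temperature. Nitrocefin was then added from an 800 uM solution, and hydrolysis was followed at 480 nm.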
AMA1 RON2 block: AMA1-RON2 (P. falciparum) interaction inhibition; AlphaScreen AMA1-biotinylated RON2 peptide binding; Potency, µM (series often up to 58.2 µM), without a hit: top-dose activity change, negative = inhibition, most hits filed as inhibitors; 360,000 compounds, 0.2% hits;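 also: 0% = vehicle wells and -100% = peptide control; nearly all actives have a fitted effect of over 45% in size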
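AMA1 (3D7) with his tag at 25 nM final met compounds first, then biotinylated RON2 peptide at 25 nM; detection used donor plus acceptor beads, 10 µg/mL apiece, read by AlphaScreen after 30 min at room temperature.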
Pf growth 48h: inhibits P. falciparum growth in the first generation, 48 h; AID 504832; Potency, µM (highest dose often 28.7 µM), for inactives: at the top dose activity change, negative = inhibition, hits mostly inhibitors; 310,000 compounds, 5.9% hits; P. falciparum luciferase growth in erythrocytes, 48 h
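Parasite viability was followed by luminescence of a genomically integrated firefly luciferase. Cultures held 0.1% parasitemia at 2% hematocrit (final), incubated under 5% CO2 at 37 C.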
HCV inh: blocks hepatitis C virus | Huh7.5.1 HCVcc-Cre infection, luciferase reporter, 44 h | Potency, µM (highest dose often 41.8 µM), inactives show at the highest dose activity change, negative = inhibition, most hits filed as inhibitors | 340,000 compounds, 3.4% hits
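After 44 h co-culture of compound, cells and HCVcc-Cre (~0.5 moi), substrate is added for 15 min at room temperature and luciferase measured over 15 sec. Cells were seeded at 1,000/well and pre-cultured 4 h.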
Pf growth 96h: P. falciparum growth inhibition at 96 hours; 320,000 compounds, 6.9% hits; Potency, µM (series often up to 28.7 µM), without a hit: top-dose activity change, negative = inhibition, actives largely listed as inhibitors; AID 504834; P. falciparum luciferase reporter growth, 96 h
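Luminescence readout: decreased luciferase signal marks inhibited growth of reporter-expressing P. falciparum in infected red cells (2% hematocrit, 0.05% parasitemia final), exposed to compound two generations (96 h, 37 C, 5% CO2).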
AmpC inh detg: blocks E. coli AmpC beta-lactamase in detergent assay. P00811. AmpC hydrolysis of nitrocefin, absorbance 480 nm, 0.01% Triton. Potency, µM (highest dose often 114 µM), for the others: at the highest dose activity change, negative = inhibition, usual class: inhibitors. 370,000 compounds, 0.041% hits;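 also: 0% = no-compound wells and -100% = no-enzyme wells; nearly all actives have a fitted effect of over 25% in size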
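20 mM phosphate pH 7.0 + 0.01% (detergent screen) or 0.0001% Triton X-100; 5.3 nM AmpC reagent; cpd preinc 15 min RT; nitrocefin (800 uM stock) to start; A480 q20 s × 4 min; Activity was normalised to no-enzyme and no-compound control wells.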
Starred values were filed as active, the others as inactive; ? = inconclusive; nt = not tested or not shown; [ ] = another dose, or the depositor's remark. Hits are enriched below; roughly 11% of the tested compounds scored in any of these assays. Calls follow the shape of the dose curve; as a rule, active = well fitted curve in the direction sought with a large enough effect; inconclusive = small, poorly fitted or top-dose-only effect, or another doubt; inactive = no such curve, though single readings can be large; an effect the other way counts as inactive or inconclusive. Unless noted, % is scaled to controls: 0 for no effect and ±100 for the full control effect; potency is read from the fitted curve at half-maximal effect.

SMILES	AmpC no deterg	AMA1 RON2 block	Pf growth 48h	HCV inh	Pf growth 96h	AmpC inh detg
N#CC(c1cccc([N+](=O)[O-])c1)C(CC(=O)c1ccccc1)c1ccccc1 (centres undefined)	nt	-7%	nt	nt	nt	nt
Cc1noc(-c2ccc(N3CCCCC3)c([N+](=O)[O-])c2)n1	nt	nt	nt	nt	nt	18%
CCCCCc1ccc(C)cc1O	nt	nt	4%	nt	4%	nt
Cc1ccc(S(=O)(=O)N2CCN(C(=O)c3ccc(N4CCCCC4)c([N+](=O)[O-])c3)CC2)cc1	-13%	5%	?	?	10µM*	?
Cc1ccc(Cn2c(=O)n(Cc3ccccc3Cl)c(=O)c3cccnc32)cc1	nt	nt	nt	nt	nt	19%
Cc1ccc(O)c(C(=O)c2cnc3c(c2)COc2ccc(C)cc2-3)c1	-12%	?	13µM*	?	?	5%
Cc1cnc(NC(=O)CSc2nnc3ncccn23)s1	-12%	-6%	?	10%	9%	7%
O=C(Cn1c(=O)n(-c2ccc(Cl)cc2)c(=O)c2sc3ccccc3c21)NC1CCCC1	nt	nt	nt	nt	nt	8%
O=C1CC(c2nc(-c3ccc(Cl)cc3)no2)CN1c1ccc2c(c1)OCCO2 (centres undefined)	nt	nt	nt	nt	nt	2%
Clc1ccc(-c2nc3cnccn3c2Nc2ccc3c(c2)OCO3)cc1	22µM*	-29%	?	?	?	?
COc1ccc(C)cc1NC(=O)c1cnc2ccc(C)cn2c1=O	nt	nt	nt	nt	nt	6%
CCN(C(=O)Cn1c(SCC(=O)Nc2ccc(OC)cc2)nc2ccccc21)c1cccc(C)c1	nt	nt	nt	nt	nt	1%
CC(C)(C)c1ccc(C(=O)C2CCCN(C(=O)C3CCOCC3)C2)cc1 (centres undefined)	-7%	0%	5.9µM*	6%	-12%	-4%
COc1ccc(NS(=O)(=O)c2ccc(C)c(C(=O)NCC(c3ccco3)N3CCCCC3)c2)cc1 (centres undefined)	-11%	32%	-11%	-21%	?	-11%
CCOc1ccc(Br)cc1S(=O)(=O)NC1CCCC1	-3%	5%[11.6 µM]	?	?	8.3µM*	-19%
CCN(CC)C(=O)COC(=O)c1ccc(O)cc1	nt	19%	8%	9%	3%	-6%
O=C1[C@H]2[C@@H](c3ccc(Cl)cc3)N3C(=O)N(c4cccc(Cl)c4)C(=O)[C@@]3(Cc3ccc(Cl)cc3)[C@H]2C(=O)N1C1CCCCC1	-23%	-10%	2.6µM*	12%	?	3%
COc1ccc(N(Cc2ccccc2)C(=O)c2nc(S(C)(=O)=O)ncc2Cl)cc1	nt	nt	nt	nt	nt	13%
COc1cc(NC(=O)c2cc(OC)c(OC)c(OC)c2)c(OC)cc1NC(=O)CN1CCCCC1	96%	-11%	?	2.5µM*	-1%	-7%
CC(C)c1ccc(NC(=O)CS(=O)(=O)c2cccc3nsnc23)cc1	nt	nt	nt	nt	nt	1%
CC1(C(=O)NC2CCCCC2)Cc2ccccc2C(=O)N1Cc1ccc(Cl)cc1 (centres undefined)	nt	nt	nt	nt	nt	20%
Cc1ccccc1-c1nn(-c2ccc(F)cc2F)cc1CNCCCN(C)C	52%	?	2.6µM*	3.2µM*	?	-3%
Cc1ccc2c(c1)C1C[N+](C)(CC(=O)c3ccc(Cl)cc3Cl)CCC1N2C(=O)c1ccc(F)cc1 (centres undefined)	88%	-5%	nt	13µM*	nt	nt
O=c1cc(N2CCCCC2)c(-c2ccccc2)nn1Cc1cccc(Cl)c1	-19%	-7%	?	4%	?	-3%
O=C(NNc1ccccn1)C(c1ccccc1)c1ccccc1	-22%	105%	13%	12%	?	?
SMILES	AmpC no deterg	AMA1 RON2 block	Pf growth 48h	HCV inh	Pf growth 96h	AmpC inh detg
CC(Oc1ccc(F)cc1)C(=O)Nc1cc(C(F)(F)F)ccc1-n1cncn1 (centres undefined)	-11%	-21%	0.59µM*	?	0.41µM*	-3%
CCCC(=O)N1CCN(Cc2nc3cc([N+](=O)[O-])ccc3n2C)CC1	14%	5%	8%	-26%	-28%	-10%
O=C(CN1c2ccc(Br)cc2-c2ccccc2S1(=O)=O)N1CCCCC1	nt	nt	nt	nt	nt	18%
Nc1nc(NCc2ccco2)nc(Nc2ccccc2)c1[N+](=O)[O-]	-14%	-7%	-3%	-4%	-23%	-9%
CCNC(=O)c1ccc2c(c1)S(=O)(=O)c1ccccc1C2=O	-11%	-12%	-2%	-13%	-11%	-9%
CCN(CC)CCCN(c1ccccc1)C1Cc2ccccc2C1	nt	nt	1.9µM*	nt	?	nt
CCC(C)n1c(=N)c(C(=O)NC2CCCCC2)cc2c(=O)n3cc(C)ccc3nc21 (centres undefined)	nt	nt	nt	nt	nt	-10%
CC1C(c2ccccc2)N(C)C(c2ccccc2)CC1(O)c1ccc(F)cc1 (centres undefined)	-32%	-13%	?	23%	20%	2%
COc1ccc(N(CC(=O)NCc2ccccc2C)S(=O)(=O)c2ccccc2[N+](=O)[O-])c(OC)c1	-6%	-1%	?	?	10µM*	6%
Cc1cccc(Nc2nnc(-c3ccc(C(=O)N4C[C@H]5C[C@H](C4)c4cccc(=O)n4C5)cc3)c3ccccc23)c1	190%	13%	?	?	3.7µM*	1%
COc1ccc(NC(=O)Cn2c(=O)n(CCCC(=O)NCc3ccccc3Cl)c(=O)c3ccccc32)c(OC)c1	nt	nt	nt	nt	nt	-9%
COc1ccccc1NC(=O)N1CCN(c2ccc(F)cc2)CC1	-9%	-3%	-21%	-13%	2.3µM*	1%
CCCCNC(=O)c1[nH]c2ccccc2c1Sc1ccc(C)cc1	nt	nt	nt	nt	nt	-11%
O=C1c2ccccc2NC(c2ccc(F)cc2)N1Cc1ccco1 (centres undefined)	-39%	0%	0%	-12%	83%	-2%
Cc1cc(C)c(C#N)c(Oc2ccc(O)cc2)n1	0%	10%	4%	?	5.2µM*	?
COc1ccc(NC(=O)CSCC(=O)N(C)Cc2ccc(Cl)c(Cl)c2)cc1	5%	0%	13µM*	?	?	-3%

Screening data from PubChem.
